These results are taken from the supplement of paper PMC10670038.

Counter-ions that a name gives are not always drawn. ± gives the standard deviation of the averaged measurements. In all, about 2,000 compounds were measured (“relative cell viability vs DMSO, compound + 0.2 uM CuET”: median about 1, lowest 2% from about 0.25 on). This excerpt belongs to a sample that is enriched for the lowest values.

The subject of this assay is TE10. In words: relative cell viability vs DMSO, compound + 0.2 uM CuET (fraction); TE10 is an esophageal squamous carcinoma line; higher = less cytotoxic. Particulars: 2 µM; co-treatment: CuET (bis(diethyldithiocarbamate)copper) 0.2 uM; 48 h. The protocol: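 TE10 ESCC cells (1,000/well, 384-well plates) were treated with Selleck bioactive library compounds at 2 uM combined with 0.2 uM CuET (copper diethyldithiocarbamate) for 48 h. Viability was read by CellTiter-Glo and expressed relative to DMSO wells. Two technical replicates (A, B).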
`COCC[n+]1c2c(n(Cc3cnccn3)c1C)C(=O)c1ccccc1C2=O` [YM155 (Sepantronium Bromide)]: the relative cell viability came to 0.111 ± 0.0058.
With `CCCCCCCCCCCCCCCc1cccc(O)c1C(=O)O` [Anacardic Acid], the relative cell viability is 1.26 ± 0.019.
As to `CC1(C)Cc2c(-c3ccccc3)c(-c3ccc(Cl)cc3)c(CC(=O)O)n2C1` [Licofelone], the relative cell viability was determined as 1.17 ± 0.023.
As for `N#Cc1ccc2[nH]c(O)c(-c3ccc(CN4CCOCC4)cn3)c2c1`, the relative cell viability is 1.4 ± 0.13.
Take `Cc1nc2ccc(-n3ncc(C(=O)c4cc5ccccc5[nH]4)c3N)cc2[nH]1`: the relative cell viability is 0.987 ± 0.053.
With `O=C(Nc1cccc(Cl)c1)c1ccccn1`, the relative cell viability is 1.24 ± 0.1.
For `Clc1ccc(NN=C(c2ccccc2)c2ccccn2)nc1`, the relative cell viability amounted to 0.03199 ± 0.00018.
For the molecule `CN(C)C(=S)NN=C(c1ccccn1)c1ccccn1`, the relative cell viability amounted to 0.943 ± 0.047.
Turning to `CC(=O)N[C@@H](CC(C)C)C(=O)N[C@@H](CC(C)C)C(=O)N[C@H](C=O)CCCNC(=N)N` [Leupeptin Hemisulfate], the relative cell viability came out at 1.16 ± 0.025.
For `N#CC(=Cc1ccc(-c2cc(Cl)ccc2Cl)o1)C(=O)Nc1cccc2ncccc12`, the relative cell viability amounted to 1.06 ± 0.03.
In the case of `COc1cc(C=CC(=O)N2CCC=CC2=O)cc(OC)c1OC` [Piperlongumine], the relative cell viability was 0.392 ± 0.035.
As for `CC(NC(=O)Cc1cc(F)cc(F)c1)C(=O)NC1C(=O)N(C)c2ccccc2-c2ccccc21` (centres undefined), the relative cell viability worked out at 0.97 ± 0.13.
For `CC1=NN(c2ccc(C(=O)O)cc2)C(=O)C1=Cc1ccc(-c2cc(C)c(C)cc2[N+](=O)[O-])o1` the value was 0.872 ± 0.091; for `Cc1nc(-c2cn3c(n2)-c2ccc(-c4cnn(C(C)(C)C(N)=O)c4)cc2OCC3)n(C(C)C)n1`, 0.675 ± 0.072.
Consider `OCc1ccc(-c2ccc(-c3ccc(CO)s3)o2)s1`, for which the relative cell viability was 0.225 ± 0.01.
Consider `CC(=O)OCC(=O)[C@@]12N=C(C)O[C@@H]1C[C@H]1[C@@H]3CCC4=CC(=O)C=C[C@]4(C)[C@H]3[C@@H](O)C[C@@]12C` [Deflazacort], for which the relative cell viability stood at 1.03 ± 0.012.
Regarding `CCOc1nc2cccc(C(=O)O)c2n1Cc1ccc(-c2ccccc2-c2nnn[nH]2)cc1` [Candesartan], the relative cell viability was found to be 1.06 ± 0.031.
Consider `CN(C)Cc1cccc(N=C(c2ccccc2)c2c(O)[nH]c3cc(C(N)=O)ccc23)c1`, for which the relative cell viability was 0.952 ± 0.014.
As for `Cc1[nH]c2ccccc2c1C1=C(NCCc2ccc(F)cc2)C(=O)N(C)C1=O`, the relative cell viability stood at 1.17 ± 0.023.
On to `Cc1[nH]c2ccccc2c1CCNC(=O)c1cccs1`, for which the relative cell viability was 1.01 ± 0.15.
For the molecule `Cc1[nH]c2ccccc2c1CCNCc1ccc(/C=C/C(=O)NO)cc1` [Panobinostat (LBH589)], the relative cell viability turned out to be 0.151 ± 0.0045.
Consider `COc1c(O)cc2c(c1O)[C@@H]1O[C@H](CO)[C@@H](O)[C@H](O)[C@H]1OC2=O` [Bergenin], for which the relative cell viability was 1.18 ± 0.021.
For `CN1CCC(NC(=O)c2cc(-c3c(O)cc(O)cc3Oc3ccc([N+](=O)[O-])cc3)on2)CC1`, the relative cell viability came to 0.6427 ± 0.0019.
For the molecule `NC1CC1c1ccc(-c2cccc(O)c2)cc1` (centres undefined), the relative cell viability was determined as 1.13 ± 0.036.
`O=C(/C=C/c1cccc(S(=O)(=O)Nc2ccccc2)c1)NO` [Belinostat (PXD101)]: the relative cell viability was found to be 0.195 ± 0.017.
For `O=C(C=Cc1ccccc1)NC(NC(=S)Nc1ccc(Cl)cc1)C(Cl)(Cl)Cl` (centres undefined) the value was 0.908 ± 0.014.
For `Cn1cc(/C=C/C(=O)c2cccc(F)c2)cc1/C=C/C(=O)NO` the value was 0.872 ± 0.12; for `COC1C(O)CC(=O)OC(C)CC=CC=CC(OC2CCC(N(C)C)C(C)O2)C(C)CC(CC=O)C1OC1OC(C)C(OC2CC(C)(O)C(O)C(C)O2)C(N(C)C)C1O` (centres undefined) [Spiramycin], 1.11 ± 0.0071.
In the case of `COC(=O)CC(NC(=O)C(C)NC(=O)C(NC(=O)OCc1ccccc1)C(C)C)C(=O)CF` (centres undefined), the relative cell viability came out at 1.3 ± 0.057.
For the molecule `CN(C)Cc1ccc(S(=O)(=O)n2ccc(/C=C/C(=O)NO)c2)cc1` [Resminostat], the relative cell viability came out at 0.848 ± 0.19.
Regarding `CCCCc1nc2cc(/C=C/C(=O)NO)ccc2n1CCN(CC)CC` [Pracinostat (SB939)], the relative cell viability turned out to be 0.2435 ± 0.00015.
The same measure for `COc1cc2c(cc1NS(=O)(=O)c1ccc(Br)cc1C)n(C)c(=O)n2C`: 1.17 ± 0.15.
As to `CCCC(=O)Nc1cccc(NC(=O)c2ccccc2Br)c1`, the relative cell viability stood at 1.01 ± 0.16.
Consider `O=C(O)CCNc1cc(N2CCc3ccccc3CC2)nc(-c2ccccn2)n1`, for which the relative cell viability stood at 0.765 ± 0.0059.
`CNc1nc(Nc2cnn(C3CCN(C4COC4)CC3F)c2Cl)ncc1C(F)(F)F` (centres undefined): the relative cell viability came to 1.195 ± 0.0015.
In the case of `Nc1cccc(-c2cc3c(Oc4cccc(O)c4)ncnc3[nH]2)c1`, the relative cell viability worked out at 0.976 ± 0.062.
Take `COc1ccc(-c2cnc3c(-c4cccc5ncccc45)cnn3c2)cc1`: the relative cell viability amounted to 1.17 ± 0.13.
Turning to `CC(C)Oc1ccc(-c2cnc3c(-c4ccnc5ccccc45)cnn3c2)cc1`, the relative cell viability turned out to be 1.15 ± 0.088.
Take `c1cc(-c2cnn3cc(-c4ccc(N5CCNCC5)cc4)cnc23)c2cccnc2c1`: the relative cell viability came out at 0.182 ± 0.0055.
For `Cc1c(C(=O)Nc2ccc(N3C[C@@H](C)O[C@@H](C)C3)nc2)cccc1-c1ccc(OC(F)(F)F)cc1` [LDE225 (NVP-LDE225,Erismodegib)], the relative cell viability came out at 0.714 ± 0.081.
`COc1nc(N)nc2c1ncn2[C@@H]1O[C@H](CO)[C@@H](O)[C@@H]1O` [Nelarabine]: the relative cell viability worked out at 1.21 ± 0.043.
Take `CNc1ncnc2c1ncn2[C@@H]1O[C@H](CO)[C@@H](O)[C@H]1O` [N6-methyladenosine (m6A)]: the relative cell viability is 1.06 ± 0.23.
For the molecule `COc1ccc(C[C@H](N)C(=O)N[C@H]2[C@@H](O)[C@H](n3cnc4c(N(C)C)ncnc43)O[C@@H]2CO)cc1` [Puromycin 2HCl], the relative cell viability was determined as 0.249 ± 0.0061.
The same measure for `Nc1nonc1C(=Nc1ccc(F)c(Cl)c1)NO`: 1.15 ± 0.14.
As to `O=C(Nc1cc2cc[nH]c2cn1)c1ccccc1`, the relative cell viability amounted to 0.3986 ± 0.0004.
The same measure for `CS(=O)(=O)N1CCN(Cc2cc3nc(-c4cccc5[nH]ncc45)nc(N4CCOCC4)c3s2)CC1`: 0.68 ± 0.0074; for `Cc1c(CN2CCN(C(=O)[C@H](C)O)CC2)sc2c(N3CCOCC3)nc(-c3cnc(N)nc3)nc12`: 0.495 ± 0.091; for `COc1ccc(-c2nc(N3CCOCC3)c3sc(CN(C)c4ncc(C(=O)NO)cn4)cc3n2)cn1`: 0.1569 ± 0.00068.
Regarding `NCCCC[C@@H]1NC(=O)[C@@H](Cc2ccc(O)cc2)NC(=O)[C@H](CC(=O)O)NC(=O)CNC(=O)[C@H](CCCN=C(N)N)NC1=O` [Cyclo(RGDyK)], the relative cell viability turned out to be 1.19 ± 0.27.
Turning to `O=C(O)c1ccc(N2C(=O)C(=Cc3ccc(-c4ccc([N+](=O)[O-])cc4)o3)C=C2c2ccccc2)cc1`, the relative cell viability is 1.1 ± 0.22.
As for `O=C(CCCCCCC(=O)Nc1ccccc1)NO` [Vorinostat (SAHA, MK0683)], the relative cell viability stood at 0.473 ± 0.055.
Turning to `Cc1cc(C)cc(C(=O)NOCCCCCC(=O)NO)c1`, the relative cell viability was found to be 0.23 ± 0.02.
On to `Cc1cc(Cl)ccc1OCCCC(=O)NO` [Droxinostat], for which the relative cell viability was found to be 0.997 ± 0.063.
As to `C[C@H](O)[C@H](O)[C@@H](O)[C@@H](O)C=O` [L-(+)-Rhamnose Monohydrate], the relative cell viability stood at 1.15 ± 0.046.
For `CC(NC(=O)Cc1cc(F)cc(F)c1)C(=O)NC(C(=O)OC(C)(C)C)c1ccccc1` (centres undefined) the value was 1.23 ± 0.04; for `CN(CCOc1ccc(CC2SC(=O)NC2=O)cc1)c1ccccn1` (centres undefined) [Rosiglitazone HCl], 1.06 ± 0.062; for `CN(CCOc1ccc(CC2SC(=O)NC2=O)cc1)c1ccccn1` (centres undefined) [Rosiglitazone], 1.04 ± 0.052.
For `CN(CCOc1ccc(CC2SC(=O)NC2=O)cc1)c1ccccn1` (centres undefined) [Rosiglitazone maleate] the value was 1.12 ± 0.081; for `COC(=O)C1=C(C#N)NC(C)=C(C(=O)OC(C)C)C1c1cccc([N+](=O)[O-])c1` (centres undefined) [Nilvadipine], 1.11 ± 0.1; for `O=C(Nc1cccc2cccnc12)c1ccc(N2C(=O)C3C4C=CC(C4)C3C2=O)cc1` (stereo not drawn) [IWR-1-endo], 0.994 ± 0.1.
On to `Cc1ccc(S(=O)(=O)c2ccc([N+](=O)[O-])o2)cc1`, for which the relative cell viability came to 0.175 ± 0.0036.
For `NC(=O)N/N=C/c1ccc([N+](=O)[O-])o1` [Nitrofural] the value was 1.3 ± 0.033.
In the case of `Nc1ccc(S(=O)(=O)Nc2ncccn2)cc1` [Sulfadiazine], the relative cell viability stood at 1.03 ± 0.045.
For `CNS(=O)(=O)CCc1ccc2[nH]cc(C3CCN(C)CC3)c2c1` [Naratriptan] the value was 1.2 ± 0.1; for `CCN(CCO)CCCOc1ccc2c(Nc3cc(CC(=O)Nc4cccc(F)c4)[nH]n3)ncnc2c1` [Barasertib (AZD1152-HQPA)], 1.25 ± 0.26.
Take `CC(C)C[C@@H](C=O)NC(=O)[C@H](CC(C)C)NC(=O)[C@H](CC(C)C)NC(=O)OCc1ccccc1`: the relative cell viability is 0.223 ± 0.006.
As for `CC(NC(=O)C(Cc1ccccc1)NC(=O)OCc1ccccc1)C(=O)CF` (centres undefined), the relative cell viability stood at 1.14 ± 0.028.
The same measure for `CCCC[C@@H](C=O)NC(=O)[C@H](CC(C)C)NC(=O)OCc1ccccc1` [Calpeptin]: 1.12 ± 0.036; for `C[C@]12CCC(=O)C=C1[C@@H]1C[C@@H]1[C@H]1[C@@H]3[C@@H]4C[C@@H]4[C@@]4(CCC(=O)O4)[C@@]3(C)CC[C@@H]12` [Drospirenone]: 0.77 ± 0.4.
In the case of `CC(C)C[C@H](NC(=O)[C@H](CCc1ccccc1)NC(=O)CN1CCOCC1)C(=O)N[C@@H](Cc1ccccc1)C(=O)N[C@@H](CC(C)C)C(=O)[C@@]1(C)CO1` [Carfilzomib (PR-171)], the relative cell viability was 0.198 ± 0.019.
Take `COC(=O)[C@H](Cc1ccccc1)NC(=O)[C@@H](N)CC(=O)O` [Aspartame]: the relative cell viability stood at 1.09 ± 0.034.
For `O=C(Cc1ccc(-c2ccc(OCCN3CCOCC3)cc2)cn1)NCc1ccccc1`, the relative cell viability worked out at 0.827 ± 0.037.
Take `COC[C@H](NC(=O)c1cnc(C)s1)C(=O)N[C@@H](COC)C(=O)N[C@@H](Cc1ccccc1)C(=O)[C@@]1(C)CO1` [Oprozomib (ONX 0912)]: the relative cell viability was 0.182 ± 0.0023.
Take `COc1ccc(C[C@H](NC(=O)[C@H](C)NC(=O)CN2CCOCC2)C(=O)N[C@@H](Cc2ccccc2)C(=O)[C@@]2(C)CO2)cc1`: the relative cell viability is 0.198 ± 0.0095.
The same measure for `CC(C)c1nc(CN(C)C(=O)N[C@@H](CCN2CCOCC2)C(=O)N[C@H](CC[C@H](Cc2ccccc2)NC(=O)OCc2cncs2)Cc2ccccc2)cs1` [Cobicistat (GS-9350)]: 0.957 ± 0.025; for `CC(=O)NC(Cc1ccc(O)cc1)C(=O)NC(CCCN=C(N)N)C(=O)NC(Cc1ccccc1)C(N)=O` (centres undefined): 0.977 ± 0.19.
For the molecule `CC(C)C[C@H](NC(=O)[C@H](Cc1ccccc1)NC(=O)c1cnccn1)B(O)O` [Bortezomib (PS-341)], the relative cell viability is 0.348 ± 0.058.
Consider `CC(C)CC(CC(=O)NO)C(=O)N[C@@H](Cc1ccc2ccccc2c1)C(=O)N[C@@H](C)C(=O)NCCN` (some centres undefined), for which the relative cell viability worked out at 1.19 ± 0.051.
As to `Cc1c(-c2ccnn2C)cc(C(=O)NCc2ccc(S(C)(=O)=O)cn2)c(=O)n1-c1cccc(C(F)(F)F)c1` [Alvelestat (AZD9668)], the relative cell viability is 0.993 ± 0.044.
